Results on eight compounds are retold here after PubChem BioAssay (Tox21).

A short description of experiment [1]: qHTS assay to identify small molecule agonists of the estrogen receptor alpha (ER-alpha) signaling pathway in the presence of an antagonist - cell viability counter screen (AID 1259386).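 Further: cells exposed to compounds for 22 h at 37 °C before the viability read; nearly all actives have a fitted effect of over 30% in size.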 Further: potency means the concentration at half of the fitted maximal effect. The gist of the method:
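Fluorescent CellTiter-Fluor viability signal from VM7Luc4E2 cells, with the reagent added during the final hour of a 22hr compound exposure at 37C in the presence of 10.0nM ICI-182,780.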

Experiment [2] concerns the target Progesterone receptor (Homo sapiens) (UniProt P06401). In words: qHTS assay to identify small molecule agonists of the progesterone receptor (PR) signaling pathway (AID 1346784; calls by dose curve; further: nearly all actives have a fitted effect of over 30% in size). The gist of the method:
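Compounds were tested for PR agonism in HEK 293T cells bearing a beta-lactamase gene under UAS control. Treatment lasted 16 hr at 37C; signal came from fluorescence of a FRET substrate.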
(Quantitative high-throughput screening tests each substance at several concentrations.)

A short description of experiment [3]: qHTS assay to identify small molecule antagonists of the progesterone receptor (PR) signaling pathway - cell viability counter screen (AID 1346798). Further: series mostly up to about 92 µM; nearly all actives have a fitted effect of over 50% in size. In a few lines: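 Following a 4 hr attachment, PR-UAS-bla HEK293T cells in charcoal-stripped FBS medium were exposed to compounds with R5020 for 16 hr; CellTiter-Glo was added and luminescence read after 30 min at room temperature.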

Experiment [4] is described as follows: qHTS assay to identify small molecule agonists of the progesterone receptor (PR) signaling pathway - cell viability counter screen (AID 1346799; calls by dose curve; further: nearly all actives have a fitted effect of over 45% in size). In a few lines:
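Here, 3,000 PR-UAS-bla HEK293T cells per well were treated with compounds for 16 hr after a 6 hr preincubation at 37C and 5% CO2; cell viability is the CellTiter-Glo luminescence signal.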

A short description of experiment [5]: qHTS assay to identify small molecule antagonists of the TGF-beta/Smad signaling pathway - cell viability counter screen (AID 1346824). Further: nearly all actives have a fitted effect of over 50% in size. In a few lines:
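SBE-bla HEK 293T cells were plated overnight at 37 C, then given compounds in DMSO plus TGF-beta1 (added as 0.25 ng/mL solution) for 5 hr. After the bla read, CellTiter-Glo was added to the same wells and luminescence read after 30 min at room temperature.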

A short description of experiment [6]: qHTS assay to identify small molecule agonists of the TGF-beta/Smad signaling pathway - cell viability counter screen (AID 1346829). Further: top concentration of the series differs between compounds; nearly all actives have a fitted effect of over 45% in size. In a few lines:
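Compound-treated SBE-bla HEK 293T cells (5 hr, 37 C) were assessed for viability with CellTiter-Glo in parallel with the reporter read.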

The nature of experiment [7]: qHTS assay to identify small molecule agonists of the TGF-beta/Smad signaling pathway (AID 1346859; active means well fitted activation curve with a large enough effect in the signal ratio in the repeat runs, not every such curve was filed as active; the % refers to the signal ratio; further: series mostly up to about 77 µM). The gist of the method: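 Each well held 4,000 SBE-bla HEK 293T cells incubated overnight before compound addition; 5 hr later the cleavable FRET substrate went on for 2 hr at room temperature, and fluorescence was read at two emissions.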
The target of experiment [8] is Thyrotropin-releasing hormone receptor (Homo sapiens) (UniProt P34981). Nature of the experiment: qHTS assay to identify small molecule antagonists of the thyrotropin-releasing hormone receptor (TRHR) signaling pathway (AID 1346877; active means well fitted inhibition curve with a large enough effect in the repeat runs, not every such curve was filed as active; further: series mostly up to about 51 µM). In a few lines: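 In this cell-based calcium flux format, HEK293 cells expressing TRHR received test compound for 5 min before the agonist TRH (1 nM final). Dye loading lasted 2 h at 37 °C.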

The target is the same in experiment [9]. In words: qHTS assay to identify small molecule agonists of the thyrotropin-releasing hormone receptor (TRHR) signaling pathway (AID 1346891; calls by dose curve; further: series mostly up to about 58 µM). In a few lines: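 Screening of agonists relied on calcium signalling in HEK293 cells expressing human TRHR: dye loading 2 h at 37 °C preceded compound addition and a 3-min fluorescence time course.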
Experiment [10] can be described thus: Caspase-3/7 induction in HepG2 cells by small molecules, qHTS assay (AID 1346978). Further: nearly all actives have a fitted effect of over 15% in size. In a few lines: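 Wild-type HepG2 cells (2,000/well) were settled 5 h at 37 C, 5% CO2, then exposed to compounds in DMSO for 17 h. Caspase-3/7 activity was read by luminescence 30 min after adding Caspase-Glo 3/7 reagent at room temperature.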
Experiment [11] is described as follows: Caspase-3/7 induction in CHO-K1 cells by small molecules, qHTS cell viability counter screen (AID 1346979). Further: nearly all actives have a fitted effect of over 35% in size. Further: potency means the concentration at half of the fitted maximal effect. The gist of the method: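 CellTiter-Fluor viability check, qHTS format: wild-type CHO-K1, 16hr compound treatment, 1hr reagent incubation, fluorescence read.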
Experiment [12] is described as follows: Caspase-3/7 induction in CHO-K1 cells by small molecules, qHTS assay (AID 1346980). Further: nearly all actives have a fitted effect of over 15% in size. In a few lines: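 Wild-type cells were seeded at 1,500 per well and settled 5 hr at 37 C, 5% CO2, then exposed to DMSO-dissolved compounds for 17 hr. Caspase-Glo 3/7 reagent was added, and luminescence was read after 30min at room temperature.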
A short description of experiment [13]: Caspase-3/7 induction in HepG2 cells by small molecules, qHTS cell viability counter screen (AID 1346981). Further: nearly all actives have a fitted effect of over 30% in size. Further: potency means the concentration at half of the fitted maximal effect. The gist of the method:
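Counter screen for cytotoxicity: HepG2 exposed 16 hr to compounds, then CellTiter-Fluor viability signal (fluorescence, 1 hr reagent incubation).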

The target in experiment [14] is Nuclear receptor subfamily 1 group I member 2 (Homo sapiens) (UniProt O75469). Nature of the experiment: Human pregnane X receptor (PXR) small molecule agonists, qHTS assay (AID 1346982). Further: nearly all actives have a fitted effect of over 35% in size. Further: potency means the concentration at half of the fitted maximal effect. The gist of the method: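 Luminescence (ONE-Glo, 30 min RT) after 24 hr compound exposure of PXR-Luc HepG2 cells; cells rested 5 hr post-plating in 5% charcoal-stripped FBS medium.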

Experiment [15] has as its target Cytochrome P450 2D6 (Homo sapiens) (UniProt P10635). Nature of the experiment: Cytochrome P450 Family 2 Subfamily D Member 6 (CYP2D6) small molecule antagonists: luciferase reporter qHTS assay (AID 1671196). Further: nearly all actives have a fitted effect of over 50% in size. Further: potency means the concentration at half of the fitted maximal effect. In a few lines: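 Inhibition of CYP2D6 was gauged by loss of luminescence, since light produced tracks the luciferin generated from a proluciferin substrate. A 10 min room-temperature preincubation preceded 1 h NADPH-supported turnover.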
Background: In a reporter assay the amount or activity of a reporter protein is the signal.

Experiment [16] is described as follows: Human pregnane X receptor (PXR) small molecule agonists, qHTS cell viability counter screen (AID 1346977). Further: nearly all actives have a fitted effect of over 50% in size. In a few lines: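 Tox21 qHTS format; PXR-Luc HepG2, 2,000/well, charcoal-stripped FBS 5%. Cpd exposure 24hr. Read: CellTiter-Fluor fluorescence, multiplexed with luciferase.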
The target of experiment [17] is Progesterone receptor (Homo sapiens) (UniProt P06401). Nature of the experiment: qHTS assay to identify small molecule antagonists of the progesterone receptor (PR) signaling pathway (AID 1346795; active means well fitted inhibition curve with a large enough effect in the signal ratio in the repeat runs, not every such curve was filed as active; the % refers to the signal ratio). The gist of the method:
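In HEK293T cells bearing the PR-UAS-bla reporter, compound effects on promegestone-driven (1 nM) beta-lactamase expression are assessed after 16 hr using a fluorescent FRET substrate incubated 2 hr at room temperature.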

Unmarked numbers belong to inactive results. Records with an inconclusive call do not appear. Calls of active or inactive are those of the source. Unless noted, the call rests on the fitted dose curve; in most records, active means well fitted curve in the direction sought with a large enough effect in the repeat runs; inconclusive means weak or mixed curves; inactive means no such curve, though single readings can be large; an effect the other way counts as inactive or inconclusive.

Chain of Progesterone receptor (Homo sapiens) (P06401 whole entry, looked up): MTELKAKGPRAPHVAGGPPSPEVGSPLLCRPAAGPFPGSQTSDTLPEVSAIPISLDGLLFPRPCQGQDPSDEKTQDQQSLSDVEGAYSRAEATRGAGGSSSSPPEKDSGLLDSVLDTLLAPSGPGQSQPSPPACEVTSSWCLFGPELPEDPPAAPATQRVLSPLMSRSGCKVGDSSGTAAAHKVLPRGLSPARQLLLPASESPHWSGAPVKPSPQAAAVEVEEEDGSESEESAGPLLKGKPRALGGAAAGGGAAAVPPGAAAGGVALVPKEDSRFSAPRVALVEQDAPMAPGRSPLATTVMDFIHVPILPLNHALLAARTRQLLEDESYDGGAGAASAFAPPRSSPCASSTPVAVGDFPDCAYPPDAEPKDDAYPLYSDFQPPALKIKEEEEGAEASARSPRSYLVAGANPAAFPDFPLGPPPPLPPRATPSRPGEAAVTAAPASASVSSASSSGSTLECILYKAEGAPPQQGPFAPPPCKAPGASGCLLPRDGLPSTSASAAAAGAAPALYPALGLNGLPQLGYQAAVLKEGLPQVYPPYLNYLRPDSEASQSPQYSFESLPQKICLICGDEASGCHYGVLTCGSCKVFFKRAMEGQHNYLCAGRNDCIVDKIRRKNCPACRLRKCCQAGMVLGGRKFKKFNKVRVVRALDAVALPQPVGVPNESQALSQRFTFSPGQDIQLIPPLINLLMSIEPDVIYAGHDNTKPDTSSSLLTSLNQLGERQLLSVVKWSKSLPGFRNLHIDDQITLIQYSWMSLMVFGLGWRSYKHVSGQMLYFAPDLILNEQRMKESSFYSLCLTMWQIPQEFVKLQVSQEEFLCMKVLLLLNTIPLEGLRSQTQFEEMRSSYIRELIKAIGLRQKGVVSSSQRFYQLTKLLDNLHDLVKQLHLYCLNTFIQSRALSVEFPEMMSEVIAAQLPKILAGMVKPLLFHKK
Chain of Thyrotropin-releasing hormone receptor (Homo sapiens) (P34981 whole entry, looked up): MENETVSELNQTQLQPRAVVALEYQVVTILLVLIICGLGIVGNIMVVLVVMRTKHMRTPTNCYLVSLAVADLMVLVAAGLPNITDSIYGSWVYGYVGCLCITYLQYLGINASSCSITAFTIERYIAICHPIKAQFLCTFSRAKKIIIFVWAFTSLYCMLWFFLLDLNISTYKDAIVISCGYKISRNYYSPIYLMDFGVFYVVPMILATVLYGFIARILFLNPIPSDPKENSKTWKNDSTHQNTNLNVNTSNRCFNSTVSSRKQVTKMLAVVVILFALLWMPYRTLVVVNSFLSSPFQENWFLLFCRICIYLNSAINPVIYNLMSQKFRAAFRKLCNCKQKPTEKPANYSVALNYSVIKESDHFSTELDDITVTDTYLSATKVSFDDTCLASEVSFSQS
Chain of Cytochrome P450 2D6 (Homo sapiens) (P10635 whole entry, looked up): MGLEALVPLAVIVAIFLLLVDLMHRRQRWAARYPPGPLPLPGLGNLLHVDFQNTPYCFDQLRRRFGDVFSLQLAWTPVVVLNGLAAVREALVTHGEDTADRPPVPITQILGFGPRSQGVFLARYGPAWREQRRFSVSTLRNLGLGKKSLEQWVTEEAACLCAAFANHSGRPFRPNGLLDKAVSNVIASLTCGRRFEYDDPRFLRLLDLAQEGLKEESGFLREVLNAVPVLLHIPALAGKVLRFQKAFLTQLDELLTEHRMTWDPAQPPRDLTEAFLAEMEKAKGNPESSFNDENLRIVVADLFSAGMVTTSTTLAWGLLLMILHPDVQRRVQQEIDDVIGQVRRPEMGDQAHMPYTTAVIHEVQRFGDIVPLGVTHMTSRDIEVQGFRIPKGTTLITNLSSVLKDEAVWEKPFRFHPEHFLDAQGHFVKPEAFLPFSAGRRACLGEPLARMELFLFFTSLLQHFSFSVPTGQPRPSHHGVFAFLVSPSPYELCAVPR
Chain of Nuclear receptor subfamily 1 group I member 2 (Homo sapiens) (O75469 whole entry, looked up): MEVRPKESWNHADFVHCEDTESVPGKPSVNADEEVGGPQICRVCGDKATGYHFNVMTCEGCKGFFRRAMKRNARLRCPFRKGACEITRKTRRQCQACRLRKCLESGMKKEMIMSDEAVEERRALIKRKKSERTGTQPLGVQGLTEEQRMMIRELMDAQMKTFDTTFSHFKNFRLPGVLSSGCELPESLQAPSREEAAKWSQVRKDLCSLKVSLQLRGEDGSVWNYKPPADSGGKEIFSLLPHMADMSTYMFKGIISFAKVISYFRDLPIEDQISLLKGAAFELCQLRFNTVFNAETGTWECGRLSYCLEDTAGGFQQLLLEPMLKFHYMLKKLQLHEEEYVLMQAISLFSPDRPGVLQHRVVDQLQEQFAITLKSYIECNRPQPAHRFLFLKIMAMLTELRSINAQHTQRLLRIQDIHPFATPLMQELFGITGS

As for `CCOc1ccc(N=Nc2ccc(/C=C/c3ccc(N=Nc4ccc(OCC)cc4)cc3S(=O)(=O)O)c(S(=O)(=O)O)c2)cc1`, the Potency in experiment [1] was 38 µM (active); in [11], 38 µM (active); in experiment [13], 42.6 µM (active). Moreover, the Potency result in experiment [2], in experiment [3], in experiment [4], in experiment [5], in [7] and in [9] was “inactive” throughout. The Potency entry in [10], in experiment [12], in experiment [14] and in experiment [15] was “inactive” throughout. Moreover, the call in experiment [6] and in [8] was inactive.
With `COc1ccc(C(=O)c2ccc(OC)cc2O)c(O)c1`, the Potency result in experiment [1], in experiment [2], in [3], in experiment [5], in experiment [7] and in experiment [9] was “inactive” throughout. Besides, the Potency entry in experiment [16], in experiment [10] and in experiment [12] was “inactive” each time. The result in [6] and in experiment [8] was inactive. For the same compound, the Potency in [14] was 27.5 µM (active).
Regarding `O=C(OCCc1ccccc1)c1ccccc1`, the Potency result in experiment [1], in experiment [2], in experiment [3], in experiment [5], in experiment [7] and in experiment [9] was “inactive” in each case. Also, the Potency result in [16], in experiment [10], in experiment [11], in experiment [12], in experiment [13] and in experiment [14] was “inactive” throughout. Moreover, the outcome in experiment [6] and in experiment [8] was inactive.
For `Cc1cc(N)c2cc(NC(=O)Nc3ccc4nc(C)cc(N)c4c3)ccc2n1`, the Potency result in [1], in [2], in experiment [5], in experiment [7], in experiment [9] and in experiment [12] was “inactive” each time. Also, the Potency entry in experiment [13] was “inactive”. For the same compound, the outcome in experiment [6] and in [8] was inactive.
In the case of `c1ccc(-c2ccccn2)nc1`, the Potency entry in [1], in experiment [2], in experiment [3], in experiment [5], in [7] and in experiment [9] was “inactive” throughout. For the same compound, the Potency entry in experiment [16], in experiment [10], in [13] and in [15] was “inactive” each time. Also, the outcome in [8] was inactive. Besides, the Potency in experiment [14] is 24.3 µM (active).
Turning to `CN1Cc2cc(C(=O)N3CCC(C4CCNCC4)CC3)ccc2NC(CC(=O)O)C1=O` (stereo not drawn), the Potency entry in experiment [1], in experiment [17], in experiment [3], in experiment [4], in experiment [5] and in experiment [7] was “inactive” each time. The Potency entry in experiment [9], in experiment [16], in [10], in [11], in experiment [12] and in experiment [13] was “inactive” each time. The Potency result in [14] and in [15] was “inactive” each time. Further, the compound was called inactive in [6] and in [8].
Turning to `Nc1ccccc1S(=O)(=O)c1ccccc1`, the Potency result in [1], in [2], in experiment [3], in experiment [5], in experiment [7] and in [9] was “inactive” throughout. The Potency result in experiment [16], in [10], in experiment [11], in experiment [12], in experiment [13] and in experiment [15] was “inactive” throughout. Moreover, the result in experiment [6] and in experiment [8] was inactive.
Consider `O=S(=O)(Oc1ccc(Cl)cc1)c1ccccc1`, for which the Potency result in experiment [1], in experiment [2], in [3], in experiment [4], in experiment [7] and in experiment [9] was “inactive” each time. The Potency entry in experiment [11] and in experiment [13] was “inactive” in each case. Moreover, the result in experiment [6] and in experiment [8] was inactive. The Potency in experiment [15] is 31.7 µM (active).
